From PubChem BioAssay (NCI)
This is part of a sample that, as a whole, favours compounds with a hit. Of some 83,000 tested, about 20% had one in any assay.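 Testing used 96-well plates and a 48-hour single-concentration exposure. Example: -40 means 40% of the starting cells died.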 The source made the active and inactive calls. Rule for the calls: active = growth percent below 10; inactive = the rest.

Each compound was assayed on MDA-MB-468 breast (assay: NCI-60 one-dose screen, 48 h (100 = growth as untreated, 0 = no growth, -100 = all killed)). Conditions: 10 µM unless noted.

Q: How did the growth turn out when Oc1ccc(Cl)cc1CNc1nc2ccccc2[nH]1 was run?
A: 102% (inactive)

Q: CN(C)c1ccc(C(=S)c2ccc(N(C)C)cc2)cc1 was tested. Which growth did it give?
A: -12.3% (active)

Q: With Cc1[nH]n(C(=S)Nc2nc3cc(Cl)c(F)cc3s2)c(=O)c1N=Nc1ccc(F)c(Cl)c1 as the compound, how does the growth read?
A: 114% (inactive)

Q: With O=[N+]([O-])/C(=C\c1ccco1)c1ccccc1Cl as the compound, how does the growth read?
A: 55.7% (inactive)

Q: With CC(C)=CCCC(C)c1ccc(C)c2c1OCN(CC1CCNCC1)C2 (stereo unspecified) as the compound, how does the growth read?
A: 7.48% (active)

Q: With O=C1C(N2CCOCC2)=Cc2cccc3cccc1c23 as the compound, how does the growth read?
A: 72% (inactive)

Q: How did the growth turn out when CC(C)(C)n1cc(-c2ccnc(NCCCNS(=O)(=O)c3cccc4ccccc34)c2)c(-c2cccc(O)c2)n1 was run?
A: 10.7% (inactive)

Q: How did the growth turn out when COc1cc2c(c(OC)c1OC)CCC(c1cccc(NC(=O)c3ccc(Br)cc3)c1)O2 (stereo unspecified) was run?
A: 35.8% (inactive)

Q: With CCOC(=O)c1cnc2ccccc2c1Cl as the compound, how does the growth read?
A: 97.4% (inactive)

Q: How did the growth turn out when Cc1cn(-c2cc(C(=O)Nc3cccc(C#Cc4cccc5[nH]nc(N)c45)c3)cc(C(F)(F)F)c2)cn1 was run?
A: 69.6% (inactive)

Q: Which growth does the source give for C=CCc1cc(OC)c(OC)c(OC)c1 here?
A: 91% (inactive)
